HT1080NT lethal = qHTS for induction of synthetic lethality in tumor cells producing 2HG: qHTS for the HT-1080-NT fibrosarcoma cell line; HT-1080-NT fibrosarcoma viability, CellTiter-Glo ATP luminescence, 48 h; Potency, µM (series often up to 46.1 µM), without a hit: at the highest dose activity, negative = less viability, most hits filed as cytotoxic; actives 1.6% (n = 360,000); AID 686970, 2013;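 further: NT is the 2HG producing partner of a matched IDH1 knockdown line; potency means the concentration at half of the fitted maximal effect; 0% = DMSO-treated cells and -100% = media-only wells without cells; nearly all actives have a fitted effect of over 55% in size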
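Fibrosarcoma NT cells, 750 per well in 5% FBS RPMI, were exposed to compound for 48 hours. Viability: CellTiter-Glo luminescence.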
DT40 TDP1 CPT = qHTS for Inhibitors of human tyrosyl-DNA phosphodiesterase 1 (TDP1): qHTS in cells in presence of CPT | Potency, µM (highest dose often 46.2 µM), without a hit: top-dose activity change, negative = growth inhibition, usual class: inhibitors | chicken DT40 Tdp1-/-;hTDP1 cells + 20 nM CPT, ATP luminescence, 48 h | actives 12% (n = 420,000); further: potency means the concentration at half of the fitted maximal effect; nearly all actives have a fitted effect of over 55% in size
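Cell growth measured by CellTiter-Glo luminescence after a minimum 48 h, 37 C compound exposure with 20 nM CPT in Tdp1-knockout DT40 cells stably expressing hTDP1, seeded 400/well; qHTS titration format.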
DT40 TDP1 no CPT = qHTS for Inhibitors of human tyrosyl-DNA phosphodiesterase 1 (TDP1): qHTS in cells in absence of CPT; DT40 Tdp1-/- hTDP1 cells, no CPT, ATP luminescence, 48 h; Potency, µM (top dose mostly 46.2 µM), for inactives: at the highest dose activity change, negative = growth inhibition, actives largely listed as inhibitors; actives 15% (n = 420,000); AID 686978, 2013; further: potency means the concentration at half of the fitted maximal effect; nearly all actives have a fitted effect of over 55% in size
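Growth of hTDP1-complemented DT40 Tdp1-knockout cells is measured by ATP luminescence after at least 48 hr compound exposure at 37 °C, with DMSO substituting for the 20 nM CPT used in the parallel screen.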
HT1080 IDH1KD tx = qHTS for induction of synthetic lethality in tumor cells producing 2HG: qHTS for the HT-1080-IDH1KD cell line; actives 2% (n = 360,000); Potency, µM (highest dose often 46.1 µM), for inactives: top-dose activity, negative = toxicity, hits mostly cytotoxic; HT-1080 IDH1 knockdown viability, ATP luminescence, 48 h;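 further: potency means the concentration at half of the fitted maximal effect; 0% = DMSO wells and -100% = cell-free medium wells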
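IDH1KD HT-1080 cells, 750/well, RPMI + 5% FBS; compound pinned after 2 h settling; 48 h, 37 °C; CellTiter-Glo luminescence; % activity normalised to DMSO and no-cell wells; curves fitted, classed by r2 and efficacy.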
uPA surface inh = qHTS for Inhibitors of Cell Surface uPA Generation. cell surface uPA generation assay, qHTS. Potency, µM (top dose mostly 38.3 µM), without a hit: at the highest dose activity change, negative = inhibition, actives largely listed as inhibitors. actives 0.31% (n = 330,000). AID 540303, 2011; active means well fitted inhibition curve with a large enough effect; inconclusive means small, poorly fitted or top-dose-only effect; inactive means no such curve, though single readings can be large or run the other way; tested in mouse RAW 264.7 cells; further: potency means the concentration at half of the fitted maximal effect; nearly all actives have a fitted effect of over 55% in size
IL-1B inflam inh = qHTS for Inhibitors of Inflammasome Signaling: IL-1-beta AlphaLISA Primary Screen; THP-1 LPS/ATP IL-1B secretion, AlphaLISA, 16 h; stronger effect = lower value; activity change, % at 57.5 µM; actives 4.7% (n = 360,000); in the data active means activity change below about -50%; inconclusive means mostly about -30% to -49%
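THP-1 cells pretreated 1 hr with compounds (up to 57.5 uM final), then stimulated with LPS (250 ng/mL final) plus ATP (1.25 mM final); secreted IL-1B measured by AlphaLISA after 16 hr, decreased signal indicating inhibition.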
* marks the source's active call; other numbers are inactive results; ? = inconclusive; . = not tested or not shown; [ ] = dose if it differs, or a comment. This is a sample that favours compounds with a hit; in the whole collection about 19% have one here. Unless noted, the call rests on the fitted dose curve; in most records, active means well fitted curve in the direction sought with a large enough effect; inconclusive means small, poorly fitted or top-dose-only effect, or another doubt; inactive means no such curve, though single readings can be large; an effect the other way counts as inactive or inconclusive. Unless noted, on the % scale 0 is the no-effect control and ±100 the full control effect.

SMILES	HT1080NT lethal	DT40 TDP1 CPT	DT40 TDP1 no CPT	HT1080 IDH1KD tx	uPA surface inh	IL-1B inflam inh
O=C(Cc1n[nH]c(=O)[nH]c1=O)N/N=C/c1c(O)ccc2ccccc12	1%	19%	-1%	1%	0%	-11
CCCCCOC(=O)CSc1ncnc2sc3c(c12)CCC(C)C3 (centres undefined)	.	-15%	-11%	.	.	.
O=C(N/N=C/C=C/c1ccccc1[N+](=O)[O-])c1cccs1	13%	?	8.2µM*	19%	1%	4
COC(=O)c1cc2sccc2n1Cc1nc(-c2cccc(Br)c2)oc1C	.	-16%	-13%	.	.	.
COc1cccc(NC(=S)N(CCc2c(C)[nH]c3ccccc23)Cc2cccs2)c1	-29%	?	16µM*	?	?	-20
COc1ccc2nc(C)cc(NCc3cccc(C(F)(F)F)c3)c2c1	23µM*	15µM*	13µM*	16µM*	-10%	-96*
CCOC(=O)C1CCCN(C(=O)c2ccc(C)c(NC(=O)c3nsc4ccccc34)c2)C1 (centres undefined)	.	?	18µM*	.	.	.
O=C(CSc1ccccc1)Nc1nc2ccccc2[nH]1	12µM*	?	21µM*	?	-17%	26
COc1ccc(S(=O)(=O)Nc2ccc(Nc3ccccc3)cc2)cc1	0%	21µM*	?	0%	-1%	-24
COc1cc(CN2CCN(Cc3ccc(C(F)(F)F)cc3)CC2)cc(OC)c1OC	-7%	23µM*	21µM*	-6%	-8%	-1
FC(F)(F)c1ccccc1Cc1c(-c2ccco2)nc2ccc(Br)cn12	?	?	?	?	.	-28
Cc1cccc(CSc2nnnn2-c2ccccc2)c1	-4%	?	-20%	-3%	-5%	-17
CCN(CC)C(=O)Cn1c(=O)n(-c2ccc(C)c(C)c2)c(=O)c2c(C)c(C(=O)N(CC)CC)sc21	.	-13%	-3%	.	.	.
CCCCCCCCCC[N+](C)(C)CC/C=C1/c2ccccc2Sc2ccc(Cl)cc21	?	5.2µM*	3.7µM*	?	-12%	-30
O=C1NNC(=O)C1c1ccccc1	0%	-1%	1%	10%	0%	-6
CCOC(=O)c1cc(-c2ccc(OC)cc2)n(CCC(=O)Nc2ccccc2OC)c1C	.	15µM*	21µM*	.	.	.
COc1ccc(NC(=O)N(C)[C@H]2C[C@H]3c4[nH]c5ccc(-c6ccc(OC)cc6)cc5c4CCN3C[C@H]2[C@H](C)O)cc1	23µM*	?	?	16µM*	.	?
C[C@@H]1CN([C@@H](C)CO)C(=O)Cc2cc(NS(=O)(=O)c3ccccc3)ccc2O[C@H]1CN(C)Cc1ccncc1	1%	-8%	-18%	3%	2%	76
N#Cc1ccccc1S(=O)(=O)N1CCN(C(=O)CN2C(=O)NC3(CCCC3)C2=O)CC1	16%	1%	-12%	12%	1%	10
COc1ccccc1Cc1c(-c2ccco2)nc2ccc(Cl)cn12	?	16µM*	23µM*	?	.	0
CC(=O)NC(c1cccc(F)c1)c1nc(-c2cc(F)cc(Cl)c2)cs1 (centres undefined)	-18%	-25%	-30%	-15%	.	-18
Cc1coc2cc3oc(=O)c(CCC(=O)N4CCCCC4)c(C)c3cc12	.	13µM*	21µM*	.	.	.
COc1ccc(S(=O)(=O)Nc2cc3c4c(c2)CCC(=O)N4CCC3)cc1C	-8%	16µM*	?	-16%	-4%	20
CN1CCN(C(=O)CN(C)S(=O)(=O)c2cc(Cl)ccc2Cl)CC1	-1%	-5%	-7%	-4%	0%	-2
COc1ccc(CCNC(=O)[C@H](C)N2C(=O)N3CCc4c([nH]c5ccccc45)[C@@]3(C)C2=O)cc1	14%	21µM*	16µM*	-2%	?	?
SMILES	HT1080NT lethal	DT40 TDP1 CPT	DT40 TDP1 no CPT	HT1080 IDH1KD tx	uPA surface inh	IL-1B inflam inh
Cc1ccc(C(=O)Nc2cccc(C(=O)NCc3ccccc3)c2)cc1	?	?	-24%	?	10µM*	-22
O=C(Cc1ccccc1[N+](=O)[O-])Nc1cccc(S(=O)(=O)NC2=NCCCCC2)c1	-2%	-5%	-28%	-2%	1%	0
Cc1cc(C(=O)CSc2nnc(-c3ccc(F)cc3)o2)c(C)n1CC1CCCO1 (centres undefined)	-10%	?	21µM*	-5%	4%	25
COc1cccc2cc(-c3nc4ccccc4[nH]3)c(=O)oc12	1%	-5%	?	0%	-9%	30
CCOc1ccc(NC(=O)CN(C)C(=O)c2cc(C3CC3)nn2-c2ccccc2)cc1OCC	-1%	?	?	3%	-1%	-3
CC(=O)c1ccc(NC(=O)NC2CCCCCCC2)cc1	9%	?	-22%	-1%	-2%	-66*
CC1CCN(c2nc3c(c(=O)[nH]c(=O)n3C)n2CC(C)CSc2nnnn2-c2ccccc2)CC1 (centres undefined)	-3%	16µM*	?	9%	9%	?
CCCCOP(=O)(OCCCC)C(Nc1ccccc1)c1ccc2c(c1)OCO2 (centres undefined)	-7%	?	13µM*	-26%	7%	-28
CCCCN1CCCCC1(C)C(=O)NCc1ccc2c(c1)OCO2 (centres undefined)	15%	?	?	1%	.	17
CC(C)COc1ccc(C(=O)Nc2ccc([N+](=O)[O-])cc2)cc1	14%	-23%	-22%	-1%	0%	0
COc1ccc(OC)c(NC(=O)c2ccc(-c3cccs3)cc2)c1	2%	-1%	?	5%	8%	-10
Cc1cccc(CNc2ncnc3ccc(-c4ccc(C(=O)N(C)C)cc4)cc23)c1	.	?	26µM*	.	.	.
O=[N+]([O-])c1ccc(-c2cnc(SC(c3ccccc3)c3ccccc3)[nH]2)cc1	23µM*	?	?	21µM*	-12%	-52*
COc1ccc(OC)c(NC(=O)COC(=O)CN(C)S(=O)(=O)c2ccc(C)cc2)c1	-4%	11%	-23%	2%	5%	0
Cc1ccc(-c2nc3ncccn3c2Nc2ccc3c(c2)OCO3)o1	2%	?	-29%	4%	3%	-8
CC1=NN(C(=O)Cc2ccc([N+](=O)[O-])cc2)C(O)(c2ccccc2)C1 (centres undefined)	?	4.1µM*	5.2µM*	?	1%	-2

Screens (PubChem)
